Eight compounds from PubChem BioAssay (Tox21) can be followed below.

A short description of assay [1]: Nuclear factor erythroid 2-related factor 2/antioxidant responsive element (Nrf2/ARE) small molecule agonists: luciferase reporter gene qHTS assay in human keratinocytes (AID 1919969). Note: nearly all actives have a fitted effect of over 35% in size. Note: potency is the fitted concentration of half-maximal effect.
For assay [2], the target named is Gonadotropin-releasing hormone receptor (Homo sapiens) (UniProt P30968). Briefly: Human gonadotropin-releasing hormone receptor (GnRHR) small molecule agonists, calcium flux assay in GnRHR-HEK293 cells (AID 1920063). Note: nearly all actives have a fitted effect of over 35% in size. Summed up:
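Compounds dissolved in DMSO are pin-transferred onto dye-loaded GnRHR-HEK293 cells, which were seeded 18 h before at 37 C/5% CO2. Calcium signal is read as fluorescence intensity at 1 s intervals for 3 min.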

Assay [3] concerns the target KiSS-1 receptor (Homo sapiens) (UniProt Q969F8). Briefly: Human kisspeptin (KISS1R) small molecule agonists, calcium flux assay in KISS1R-HEK293 cells (AID 1920064; active = well fitted activation curve with a large enough effect in the repeat runs). Summed up:
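Cell line: HEK293, stable human KISS1R. Dye loading 1 h at 37 C after 18 h culture. Read: kinetic fluorescence, 480/540 nm, 3 min at 1 s intervals.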
(Calcium assays in cells follow changes in intracellular calcium, usually with a dye or a luminescent sensor.)

The nature of assay [4]: G protein-coupled receptor (GPCR) small molecule agonists, calcium flux assay: HEK293 wild type cell line counter screen (AID 1920065). Put shortly: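 Tox21 10K compounds, 15 concentrations each in triplicate, pin-transferred in DMSO onto dye-loaded cells; kinetic read at 480/540 nm for 3 min, 1 s intervals.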
A short description of assay [5]: p53 small molecule agonists, cell-based qHTS assay with human liver microsomes (AID 1963577).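 Note: p53 response element beta-lactamase reporter cells with liver microsomes plus NADPH.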 Put shortly: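 Metabolically competent format: test substances, human liver microsomes and NADPH (both 0.5 mg/mL final) incubated with p53RE-bla cells 16 h at 37 C. Beta-lactamase reporter signal then quantified by fluorescence.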
(In general: qHTS replaces the single test concentration by a dilution series.)

A short description of assay [6]: p53 small molecule agonists, cell-based qHTS assay with rat liver microsomes (AID 1963578). Put shortly:
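Each plate received p53RE-bla cells, then compound, then rat liver microsomes and NADPH (both 0.5 mg/mL final). Plates were held 16 h at 37 C, and beta-lactamase activity was detected with LiveBLAzer over 2 h.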

Assay [7] is described as follows: p53 small molecule agonists, cell-based qHTS assay with human liver microsomes: qHTS cell viability counter screen (AID 1963579). Note: nearly all actives have a fitted effect of over 45% in size. Note: potency is the fitted concentration of half-maximal effect. Put shortly: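 Tox21 library compounds, delivered from DMSO stocks, were tested on p53RE-bla cells together with 0.5 mg/mL human liver microsomes and 0.5 mg/mL NADPH (final) over 16 h at 37 C; CellTiter-Glo luminescence served as the cytotoxicity measure.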

Assay [8] is described as follows: p53 small molecule agonists, cell-based qHTS assay with rat liver microsomes: qHTS cell viability counter screen (AID 1963580). Note: nearly all actives have a fitted effect of over 45% in size. Put shortly: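 Cytotoxicity counter screen: intracellular ATP read by CellTiter-Glo luminescence in the p53 reporter wells. HCT-116 p53RE-bla cells were treated for 16 h at 37 C alongside rat liver microsomes and NADPH, each 0.5 mg/mL final.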

Assay [9] can be described thus: p53 small molecule agonists, cell-based qHTS assay (AID 1963582; active = well fitted activation curve with a large enough effect in the signal ratio in the repeat runs, not every such curve was filed as active; the % refers to the signal ratio). Put shortly: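 16 h compound exposure (37 C) of p53 response element–bla cells, preceded by 5 h recovery at 37 C/5% CO2; read-out via LiveBLAzer B/G FRET substrate, 2 h RT, fluorescence intensity.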
The target of assay [10] is Muscarinic acetylcholine receptor M1 (Homo sapiens) (UniProt P11229). Briefly: Cholinergic receptor muscarinic 1 (CHRM1) small molecule agonists, cell-based qHTS assay (AID 1963589). Note: nearly all actives have a fitted effect of over 35% in size. Put shortly:
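Homogeneous fluorescence calcium flux, agonist mode. Human M1-expressing CHO cells; compound dosed at 15 concentrations, three independent runs; signal sampled every 1 sec.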

Assay [11] concerns the target Beta-2 adrenergic receptor (Homo sapiens) (UniProt P07550). Briefly: Adrenergic beta2 receptor (ADRB2) small molecule antagonists, cell-based qHTS assay (AID 1963592). Note: series mostly up to about 92 µM; nearly all actives have a fitted effect of over 50% in size. Put shortly:
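Assay format: CHO-ADRB2 cells, 18-20hr seeding at 37C/5% CO2, then compound plus 1nM isoproterenol agonist mix for 0.5hr RT. Homogeneous time-resolved fluorescence cAMP detection after 1hr, expressed as 665/615 nm ratio.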

Assay [12] has as its target D(2) dopamine receptor (Homo sapiens) (UniProt P14416). Briefly: Dopamine D2 receptor (DRD2) small molecule agonists, cell-based qHTS assay (AID 1963594). Note: nearly all actives have a fitted effect of over 35% in size. Note: potency is the fitted concentration of half-maximal effect. Put shortly: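 cAMP accumulation in DRD2-HEK293 cells measured by HTRF after 1 h detection; compounds added 10 min before NKH477 (200nM […]) forskolin-analogue stimulation, 30 min at room temperature, with Ro20-1724 present at 0.1 mM final.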

Assay [13] has the same target. Description: Dopamine D2 receptor (DRD2) small molecule antagonists, cell-based qHTS assay (AID 1963595; active = well fitted inhibition curve with a large enough effect in the signal ratio in the repeat runs, with a control signal flat; the % refers to the signal ratio; note: potency is the fitted concentration of half-maximal effect). Put shortly:
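Human DRD2 antagonist qHTS measuring cAMP by HTRF. The cells are exposed to compound for 10 min, then to NKH477 (200 nM) and quinpirole (12 nM) for 30 min at RT, with Ro20-1724 (0.1 mM) present throughout.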

The target in assay [14] is 5-hydroxytryptamine receptor 2A (Homo sapiens) (UniProt P28223). Briefly: 5-hydroxytryptamine receptor 2A (HTR2A) small molecule antagonists, cell-based qHTS assay (AID 1963586). Note: nearly all actives have a fitted effect of over 45% in size. Note: potency is the fitted concentration of half-maximal effect. Put shortly: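 CHO cells stably expressing human HTR2A were plated for 18 h at 37 C, then loaded with calcium dye for 1 h. Compounds were preincubated 5 min at room temperature before DOI (4 nM solution) was added. Kinetic fluorescence was read for 3 min.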

Assay [15] concerns the target Muscarinic acetylcholine receptor M1 (Homo sapiens) (UniProt P11229). Briefly: Cholinergic receptor muscarinic 1 (CHRM1) small molecule antagonists, cell-based qHTS assay (AID 1963588). Note: nearly all actives have a fitted effect of over 40% in size. Note: potency is the fitted concentration of half-maximal effect. Put shortly: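 Compounds were tested at 15 concentrations in three independent runs. Dye-loaded CHRM1-CHO cells were exposed 5 min at room temperature before stimulation by acetylcholine added at 50nM. Intracellular calcium was read kinetically on FDSS for 3 min.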

Assay [16] can be described thus: p53 small molecule agonists, cell-based qHTS assay: qHTS cell viability counter screen (AID 1963581). Note: nearly all actives have a fitted effect of over 45% in size. Put shortly: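 ATP content measured by luminescence in HCT-116 p53RE-bla cells treated 16 h at 37 C, same wells as the reporter screen.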
In assay [17] the target is 5-hydroxytryptamine receptor 2A (Homo sapiens) (UniProt P28223). Briefly: 5-hydroxytryptamine receptor 2A (HTR2A) small molecule agonists, cell-based qHTS assay (AID 1963587). Note: nearly all actives have a fitted effect of over 30% in size. Put shortly: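 Kinetic calcium-flux fluorescence (2 min, 1 sec intervals) after compound addition in agonist mode. HTR2A-CHO cells were cultured 18 h, then dye-loaded 1 h at 37 C.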
A short description of assay [18]: cAMP Responsive Elements (CRE) small molecule antagonists, cell-based qHTS assay (AID 1963591; active = well fitted inhibition curve with a large enough effect in the signal ratio in the repeat runs, not every such curve was filed as active; the % refers to the signal ratio). Summed up: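 First, CRE-bla HEK293T cells settled 18 h at 37 C. Next, compound and 0.25 uM final NKH477 were applied for 3 h. Last, LiveBLAzer B/G substrate was loaded for 2 h at room temperature.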
The nature of assay [19]: cAMP Responsive Elements (CRE) small molecule agonists, cell-based qHTS assay (AID 1963590). Summed up:
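HEK 293T cells stably bearing CRE-bla were plated at 2,000 cells per well and rested 18 h. Compounds, positive controls or DMSO were added for 3 h at 37 C. LiveBLAzer B/G substrate was then loaded for 2 h at room temperature.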

Assay [20] addresses Beta-2 adrenergic receptor (Homo sapiens) (UniProt P07550). Description: Adrenergic beta2 receptor (ADRB2) small molecule agonists, cell-based qHTS assay (AID 1963593).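 Note: CHO cells stably overexpressing human ADRB2.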 Summed up:
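CHO cells stably over-expressing ADRB2 were plated overnight at 37C, then dosed with compounds plus a stimulation mix containing 100uM IBMX and 25uM Ro-20-1724 for 0.5hr at room temperature. cAMP was measured by HTRF competition, 1hr.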

Values joined by “and” are separate entries in the source; they are usually repeats but may differ in a detail not shown here. Equal values may be shown once. A number with no mark means an inactive call. Results filed as inconclusive are left out. Active and inactive are the calls of the source. Unless noted, calls come from the whole dose curve.

Chain of KiSS-1 receptor (Homo sapiens) (Q969F8 whole entry, looked up): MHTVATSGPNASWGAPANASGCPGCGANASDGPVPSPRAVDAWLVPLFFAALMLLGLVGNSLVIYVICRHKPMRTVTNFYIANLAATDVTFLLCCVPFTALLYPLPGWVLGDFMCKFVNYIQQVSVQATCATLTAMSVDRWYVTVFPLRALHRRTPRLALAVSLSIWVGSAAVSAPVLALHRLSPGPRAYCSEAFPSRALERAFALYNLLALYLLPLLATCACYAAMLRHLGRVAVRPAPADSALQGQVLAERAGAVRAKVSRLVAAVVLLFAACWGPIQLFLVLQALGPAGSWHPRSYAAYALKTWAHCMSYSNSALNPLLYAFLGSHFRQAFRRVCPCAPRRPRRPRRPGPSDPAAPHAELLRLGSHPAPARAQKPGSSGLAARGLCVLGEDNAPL
Chain of Beta-2 adrenergic receptor (Homo sapiens) (P07550 whole entry, looked up): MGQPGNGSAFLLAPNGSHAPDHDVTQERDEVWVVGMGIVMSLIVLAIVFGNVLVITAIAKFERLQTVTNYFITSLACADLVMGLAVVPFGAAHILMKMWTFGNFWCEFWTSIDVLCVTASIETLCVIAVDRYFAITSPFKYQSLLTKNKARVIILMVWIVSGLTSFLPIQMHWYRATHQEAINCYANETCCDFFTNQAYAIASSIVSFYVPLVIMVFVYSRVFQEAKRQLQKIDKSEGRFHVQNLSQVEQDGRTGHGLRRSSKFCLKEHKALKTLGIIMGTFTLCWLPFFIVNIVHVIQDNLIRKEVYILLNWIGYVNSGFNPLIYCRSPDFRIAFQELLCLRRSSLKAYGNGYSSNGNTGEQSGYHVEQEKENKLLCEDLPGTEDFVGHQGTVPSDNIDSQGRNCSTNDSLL
Chain of D(2) dopamine receptor (Homo sapiens) (P14416 whole entry, looked up): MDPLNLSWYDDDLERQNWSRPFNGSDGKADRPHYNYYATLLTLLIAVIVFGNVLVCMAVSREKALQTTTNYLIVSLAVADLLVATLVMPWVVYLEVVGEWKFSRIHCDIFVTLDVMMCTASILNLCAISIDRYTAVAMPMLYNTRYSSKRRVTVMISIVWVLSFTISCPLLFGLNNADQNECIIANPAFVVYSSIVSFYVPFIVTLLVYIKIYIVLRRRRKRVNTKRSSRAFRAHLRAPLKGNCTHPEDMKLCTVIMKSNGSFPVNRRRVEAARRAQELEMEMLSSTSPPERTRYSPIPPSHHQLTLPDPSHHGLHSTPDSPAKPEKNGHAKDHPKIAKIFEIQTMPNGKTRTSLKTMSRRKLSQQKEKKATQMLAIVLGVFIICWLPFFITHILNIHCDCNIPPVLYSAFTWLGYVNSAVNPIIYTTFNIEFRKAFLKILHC
Chain of Gonadotropin-releasing hormone receptor (Homo sapiens) (P30968 whole entry, looked up): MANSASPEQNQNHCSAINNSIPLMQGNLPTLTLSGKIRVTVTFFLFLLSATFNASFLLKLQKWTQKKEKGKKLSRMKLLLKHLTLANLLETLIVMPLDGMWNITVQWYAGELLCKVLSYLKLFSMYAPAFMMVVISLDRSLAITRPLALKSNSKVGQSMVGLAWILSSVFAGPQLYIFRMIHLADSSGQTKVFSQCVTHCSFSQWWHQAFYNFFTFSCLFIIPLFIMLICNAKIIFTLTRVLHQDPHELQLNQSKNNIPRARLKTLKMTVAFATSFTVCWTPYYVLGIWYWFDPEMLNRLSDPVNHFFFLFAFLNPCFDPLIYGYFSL
Chain of 5-hydroxytryptamine receptor 2A (Homo sapiens) (P28223 whole entry, looked up): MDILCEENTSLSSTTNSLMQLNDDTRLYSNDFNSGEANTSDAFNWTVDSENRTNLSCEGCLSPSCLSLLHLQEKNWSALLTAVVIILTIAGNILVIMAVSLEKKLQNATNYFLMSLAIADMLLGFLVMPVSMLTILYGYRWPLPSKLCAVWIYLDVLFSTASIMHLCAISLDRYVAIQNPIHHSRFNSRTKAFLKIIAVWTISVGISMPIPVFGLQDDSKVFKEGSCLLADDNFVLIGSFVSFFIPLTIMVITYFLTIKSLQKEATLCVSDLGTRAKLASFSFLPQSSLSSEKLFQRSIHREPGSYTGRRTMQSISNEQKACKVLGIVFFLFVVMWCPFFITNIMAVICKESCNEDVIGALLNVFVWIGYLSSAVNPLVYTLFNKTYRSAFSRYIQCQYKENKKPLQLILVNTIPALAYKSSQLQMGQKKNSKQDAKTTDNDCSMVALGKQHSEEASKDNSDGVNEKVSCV
Chain of Muscarinic acetylcholine receptor M1 (Homo sapiens) (P11229 whole entry, looked up): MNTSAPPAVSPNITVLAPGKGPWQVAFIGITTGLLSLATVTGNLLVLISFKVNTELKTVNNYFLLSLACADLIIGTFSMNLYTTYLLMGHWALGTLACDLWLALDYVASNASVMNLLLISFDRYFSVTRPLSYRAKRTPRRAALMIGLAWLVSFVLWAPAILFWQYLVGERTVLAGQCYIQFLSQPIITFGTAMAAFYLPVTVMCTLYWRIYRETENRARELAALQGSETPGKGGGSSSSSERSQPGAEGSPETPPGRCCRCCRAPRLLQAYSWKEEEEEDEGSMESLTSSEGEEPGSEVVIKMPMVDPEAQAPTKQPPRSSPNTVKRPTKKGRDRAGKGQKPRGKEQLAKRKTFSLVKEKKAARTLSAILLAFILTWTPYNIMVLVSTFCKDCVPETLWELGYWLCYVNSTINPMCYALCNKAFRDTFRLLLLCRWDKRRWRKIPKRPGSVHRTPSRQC

For the compound `Oc1ccc(Cl)cc1C1CCCC1`, the Potency entry in assay [1], in [2], in [3], in assay [4], in assay [5] and in [6] was “inactive” each time. In addition, the Potency result in [8], in assay [9], in assay [10], in assay [11] and in assay [12] was “inactive” throughout. Also, the Potency is 36.3 µM (active) in [7] and 61.1 µM (active) in [13].
`CCCCc1oc2ccc(NS(C)(=O)=O)cc2c1C(=O)c1ccc(OCCCN(CCCC)CCCC)cc1`: the Potency entry in assay [1], in assay [2], in assay [3], in assay [4], in assay [5] and in assay [6] was “inactive” throughout. For the same compound, the Potency result in [7], in assay [8], in assay [14], in assay [15], in [10] and in assay [11] was “inactive” throughout. Also, the Potency entry in assay [12] was “inactive”.
Turning to `O=C1CCCCCN1SSN1CCCCCC1=O`, in assay [1], the Potency is 24.3 µM (active). Also, the Potency entry in assay [2], in assay [3], in assay [4], in [5], in [6] and in [7] was “inactive” in each case. In addition, the Potency result in assay [8], in assay [16], in [14], in assay [17], in assay [15] and in assay [10] was “inactive” each time. The Potency result in assay [18], in assay [12] and in [13] was “inactive” each time.
On to `COc1ccc(N=Nc2cc(C)c(N=Nc3ccc(S(=O)(=O)O)cc3)cc2OC)cc1`, for which the Potency result in [1], in [2], in [3], in [4], in [5] and in [6] was “inactive” throughout. The Potency entry in assay [7], in [16], in [9], in assay [14], in assay [17] and in [15] was “inactive” throughout. Further, the Potency entry in assay [10], in [19], in assay [12] and in assay [13] was “inactive” throughout.
Turning to `CNC(=S)NC`, the Potency result in assay [1], in [2], in assay [3], in assay [4], in assay [5] and in assay [6] was “inactive” each time. Moreover, the Potency entry in assay [7], in assay [8], in assay [14], in assay [17], in [15] and in [10] was “inactive” throughout. The Potency result in assay [11], in assay [20], in assay [12] and in assay [13] was “inactive” each time.
As to `C1CN(SSN2CCOCC2)CCO1`, in assay [1], the Potency was 13.5 µM (active) and 68.6 µM (active). Moreover, the Potency entry in assay [2], in assay [3], in assay [4], in assay [5], in [6] and in assay [7] was “inactive” in each case. In addition, the Potency result in assay [8], in assay [16], in assay [14], in [15], in [10] and in assay [12] was “inactive” in each case. The Potency result in [13] was “inactive”.
As for `N#C/C(=C1/SC[C@@H](c2ccc(Cl)cc2Cl)S1)n1ccnc1`, the Potency entry in assay [1], in assay [2], in assay [3], in assay [4], in [5] and in [6] was “inactive” throughout. Also, the Potency entry in [7], in assay [8], in assay [16], in [14], in [17] and in assay [15] was “inactive” throughout. For the same compound, the Potency entry in assay [10], in [11], in [20] and in assay [13] was “inactive” each time. Moreover, the Potency in [12] is 26.6 µM (active).
Regarding `CC[N+](CC)(CC)CCOc1ccc(/C=C/c2ccccc2)cc1`, the Potency result in assay [1], in assay [2], in [3], in assay [4], in [5] and in assay [6] was “inactive” throughout. For the same compound, the Potency entry in assay [7], in [8], in [9], in [17], in [10] and in [19] was “inactive” each time. For the same compound, the Potency entry in assay [18] and in assay [11] was “inactive” in each case. The Potency in [14] is 18.3 µM (active); in [15], 1.16 µM (active).
